Experimental data: the supplement of paper PMC10849652
Targets with a hit are over-represented here; the source holds about 7,900 in all. About 0.6% of all pairs of compound and target were hits.

Key:
Test in all cases: log2 fold change, soluble protein after heating vs DMSO (PISA); higher = thermal stabilisation; K562 cells, 10 uM, 30 min; active = over 0.2 and 3.5 SD of the protein, either way, in both replicates (recomputed)
[1] = compound: COC1=CC=C(C=C1)CN2C=CC3=C2C=C(C=C3)C(=O)NO
Outline: (§1)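 Soluble protein was defined as the supernatant after 21,000xg for 90 min. It came from K562 cells at 2×10^6 cells/mL given 10 μM compound for 30 min, heated in aliquots for 3 min across 48°C-58°C, pooled, and extracted in PBS with 0.5% NP-40 at 4°C, and was quantified by TMTpro 16plex LC-MS/MS with equalised channel sums. Thermal stability against control samples, from duplicates, is reported as log2 fold change.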

[2] = compound: CON(C)C(=O)N1N=C(c2cc(F)ccc2F)S[C@@]1(CCCN)c1ccccc1 [filanesib]
Outline: as §1

[3] = compound: CO[C@H]1C[C@@H]2CC[C@@H](C)[C@@](O)(O2)C(=O)C(=O)N2CCCC[C@H]2C(=O)O[C@H]([C@H](C)C[C@@H]2CC[C@H](n3cnnn3)[C@H](OC)C2)CC(=O)[C@H](C)/C=C(\C)[C@@H](O)[C@@H](OC)C(=O)[C@H](C)C[C@H](C)/C=C/C=C/C=C/1C [zotarolimus]
Outline: as §1

[4] = compound: COc1cc(C(=O)O)ccc1NC(=O)[C@@H]1N[C@@H](CC(C)(C)C)[C@](C#N)(c2ccc(Cl)cc2F)[C@H]1c1cccc(Cl)c1F [idasanutlin]
Outline: as §1

[5] = compound: COc1cc(Nc2ncc3c(n2)-c2ccc(Cl)cc2C(c2c(F)cccc2OC)=NC3)ccc1C(=O)O [alisertib]
Outline: as §1

[6] = compound: COc1cc2nc(-c3cc(F)ccc3O)nc(N[C@@H]3CNC[C@H]3C(C)(C)O)c2cc1OC
Outline: as §1

[7] = compound: COc1cc2ncnc(Nc3ccc(F)c(Cl)c3)c2cc1OCCCN1CCOCC1 [gefitinib]
Outline: as §1

[8] = compound: COc1cccc2cc(-c3nc([C@H]4CC[C@H](C(=O)O)CC4)n4ncnc(N)c34)[nH]c12
Outline: as §1

[9] = compound: CS(=O)(=O)CCNCc1ccc(-c2ccc3ncnc(Nc4ccc(OCc5cccc(F)c5)c(Cl)c4)c3c2)o1 [lapatinib]
Outline: as §1

[10] = compound: CS(=O)(=O)N1CCN(Cc2cc3nc(-c4cccc5[nH]ncc45)nc(N4CCOCC4)c3s2)CC1 [pictilisib]
Outline: as §1

[11] = compound: CS(=O)(=O)c1ccc(-c2cnc(N)c(C(=O)Nc3ccccc3)n2)cc1
Outline: as §1

[12] = compound: C[C@@H](Oc1cc(-c2cnn(C3CCNCC3)c2)cnc1N)c1c(Cl)ccc(F)c1Cl [crizotinib]
Outline: as §1

[13] = compound: C[C@@H]1COCCN1C2=NC(=NC(=C2)C3(CC3)S(=O)(=O)C)C4=C5C=CNC5=CC=C4
Outline: as §1

[14] = compound: C[C@H](C1=CC=C(C=C1)C(=O)NC2=C3C=CNC3=NC=C2)N
Outline: as §1

[15] = compound: C[C@H](Nc1ncnc2nc[nH]c12)c1cc2cccc(Cl)c2c(=O)n1-c1ccccc1 [duvelisib]
Outline: as §1

[16] = compound: Cc1cc(Nc2cc(CN3CCOCC3)c3nc(C)c(Cc4ccc(Cl)cc4F)n3n2)n[nH]1 [gandotinib]
Outline: as §1

[17] = compound: Cc1cc(Nc2cc(N3CCN(C)CC3)nc(Sc3ccc(NC(=O)C4CC4)cc3)n2)n[nH]1 [tozasertib]
Outline: as §1

[18] = compound: Cc1cc(SCc2sc(-c3ccc(C(F)(F)F)cc3)nc2C)ccc1OCC(=O)O
Outline: as §1

[19] = compound: Cc1ccc(-n2nc(C(C)(C)C)cc2NC(=O)Nc2ccc(OCCN3CCOCC3)c3ccccc23)cc1 [doramapimod]
Outline: as §1

[20] = compound: Cc1ccc(C(=O)N(CCCN)[C@@H](c2nc3cc(Cl)ccc3c(=O)n2Cc2ccccc2)C(C)C)cc1 [ispinesib]
Outline: as §1

Measured: log2 fold change

RBM17 (UniProt Q96I25)
Sequence of UniProt Q96I25 (Q96I25 whole entry, looked up): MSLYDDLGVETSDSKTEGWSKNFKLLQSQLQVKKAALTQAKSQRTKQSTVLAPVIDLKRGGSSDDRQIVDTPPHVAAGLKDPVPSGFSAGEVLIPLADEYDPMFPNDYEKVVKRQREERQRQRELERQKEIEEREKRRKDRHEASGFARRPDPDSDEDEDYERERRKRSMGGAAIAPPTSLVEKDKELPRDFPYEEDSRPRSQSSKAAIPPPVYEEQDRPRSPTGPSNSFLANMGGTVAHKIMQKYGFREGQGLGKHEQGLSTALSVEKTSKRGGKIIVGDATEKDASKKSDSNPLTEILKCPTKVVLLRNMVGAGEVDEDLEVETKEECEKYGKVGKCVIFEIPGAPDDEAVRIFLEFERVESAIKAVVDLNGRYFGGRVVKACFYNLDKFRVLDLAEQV
inactive: [1] 0.026 | [2] 0.038 | [3] 0.064 | [4] 0.121 | [5] -0.055 | [6] -0.031 | [7] 0.003 | [8] 0.019 | [9] 0 | [10] -0.276 | [11] -0.043 | [12] -0.065 | [13] 0.106 | [14] 0.02 | [15] 0.031 | [16] -0.031 | [17] 0.057 | [18] 0.106 | [19] -0.028 | [20] 0.007

RAC3 (UniProt P60763)
inactive: [1] 0.025 | [2] 0.031 | [3] 0.125 | [4] 0.017 | [5] -0.038 | [6] -0.067 | [7] 0.017 | [8] 0.026 | [9] 0.061 | [10] 0.071 | [11] 0.074 | [12] 0.097 | [13] 0.073 | [14] -0.027 | [15] 0.145 | [16] 0 | [17] -0.086 | [18] 0.005 | [20] -0.013
active: [19] 0.262

SLC1A5 (UniProt Q15758)
inactive: [1] -0.048 | [2] 0.071 | [3] -0.052 | [4] 0.031 | [5] -0.126 | [6] 0.058 | [7] 0.023 | [8] 0.095 | [9] -0.01 | [10] 0.024 | [11] 0.026 | [12] 0.13 | [13] 0.072 | [14] -0.186 | [15] 0.044 | [16] -0.105 | [17] -0.064 | [18] -0.091 | [19] -0.007 | [20] 0.167

SLBP (UniProt Q14493)
Sequence of UniProt Q14493 (Q14493 whole entry, looked up): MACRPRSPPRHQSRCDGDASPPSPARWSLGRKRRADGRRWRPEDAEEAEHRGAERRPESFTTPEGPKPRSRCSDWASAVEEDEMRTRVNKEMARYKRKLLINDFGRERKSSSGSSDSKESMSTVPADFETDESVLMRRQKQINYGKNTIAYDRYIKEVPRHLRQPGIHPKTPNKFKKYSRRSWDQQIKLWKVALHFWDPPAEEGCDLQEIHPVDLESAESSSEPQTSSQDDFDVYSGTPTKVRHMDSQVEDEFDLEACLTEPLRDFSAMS
inactive: [1] -0.148 | [2] -0.035 | [3] 0.112 | [4] 0.224 | [5] -0.152 | [6] -0.199 | [7] 0.034 | [8] 0.077 | [9] 0.004 | [10] 0.05 | [11] -0.026 | [12] -0.042 | [13] 0.132 | [14] 0.003 | [15] -0.128 | [16] -0.022 | [17] -0.012 | [18] 0.055 | [19] 0.007 | [20] -0.063

RRAGC (UniProt Q9HB90)
inactive: [1] -0.028 | [2] -0.095 | [3] -0.009 | [4] -0.065 | [5] -0.003 | [6] 0.011 | [7] -0.01 | [8] 0.057 | [9] -0.01 | [10] 0.066 | [11] 0.016 | [12] -0.262 | [13] 0.008 | [14] -0.027 | [15] 0.053 | [16] 0 | [17] -0.061 | [18] -0.039 | [19] 0.019 | [20] -0.153

RNASET2 (UniProt O00584)
Sequence of UniProt O00584 (O00584 whole entry, looked up): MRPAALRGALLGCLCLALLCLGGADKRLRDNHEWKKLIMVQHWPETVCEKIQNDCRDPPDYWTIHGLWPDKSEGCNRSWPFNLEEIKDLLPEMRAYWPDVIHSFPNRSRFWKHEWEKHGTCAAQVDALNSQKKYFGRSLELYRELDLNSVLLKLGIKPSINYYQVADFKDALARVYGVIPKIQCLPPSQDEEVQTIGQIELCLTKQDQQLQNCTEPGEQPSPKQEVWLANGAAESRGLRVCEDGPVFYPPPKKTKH
inactive: [1] 0.012 | [2] -0.155 | [3] -0.013 | [4] -0.021 | [5] -0.046 | [6] -0.097 | [7] -0.081 | [8] 0.035 | [9] -0.028 | [10] 0.024 | [11] 0.033 | [13] 0.027 | [14] 0.08 | [15] 0.045 | [16] 0.01 | [17] -0.011 | [18] -0.037 | [19] -0.013 | [20] -0.149
active: [12] -0.35

RAP1GDS1 isoform 5 (UniProt P52306)
Sequence of UniProt P52306 (P52306 whole entry, looked up): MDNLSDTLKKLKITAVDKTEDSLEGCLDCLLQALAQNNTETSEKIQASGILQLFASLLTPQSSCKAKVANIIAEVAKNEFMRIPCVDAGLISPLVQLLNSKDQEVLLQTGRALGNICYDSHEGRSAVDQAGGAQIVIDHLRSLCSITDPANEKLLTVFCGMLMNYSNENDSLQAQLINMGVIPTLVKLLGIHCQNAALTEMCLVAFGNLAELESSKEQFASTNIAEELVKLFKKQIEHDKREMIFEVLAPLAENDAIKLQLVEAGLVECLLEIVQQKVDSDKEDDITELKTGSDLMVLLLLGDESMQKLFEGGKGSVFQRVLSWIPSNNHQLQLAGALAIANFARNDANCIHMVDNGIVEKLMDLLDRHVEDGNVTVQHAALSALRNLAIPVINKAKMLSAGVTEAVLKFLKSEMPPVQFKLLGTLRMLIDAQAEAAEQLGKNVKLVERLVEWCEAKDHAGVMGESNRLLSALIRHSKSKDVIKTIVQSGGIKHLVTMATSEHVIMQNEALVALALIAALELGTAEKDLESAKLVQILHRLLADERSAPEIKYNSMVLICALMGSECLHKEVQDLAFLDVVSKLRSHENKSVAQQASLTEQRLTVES
inactive: [1] -0.026 | [2] -0.019 | [3] 0.022 | [4] -0.023 | [5] -0.041 | [6] -0.025 | [7] 0.066 | [8] -0.072 | [9] 0.091 | [10] 0.015 | [11] 0.061 | [12] -0.062 | [13] 0.08 | [14] 0.009 | [15] -0.009 | [16] -0.066 | [17] 0.079 | [18] 0.036 | [19] -0.014 | [20] -0.096

RHOA (UniProt P61586)
Sequence of UniProt P61586 (P61586 whole entry, looked up): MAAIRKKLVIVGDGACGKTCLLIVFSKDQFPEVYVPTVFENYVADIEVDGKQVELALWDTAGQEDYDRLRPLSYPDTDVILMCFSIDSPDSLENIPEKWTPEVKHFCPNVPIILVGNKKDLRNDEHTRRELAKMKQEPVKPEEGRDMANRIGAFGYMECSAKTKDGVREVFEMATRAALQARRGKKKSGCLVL
active: [1] 0.284
inactive: [2] -0.012 | [3] -0.054 | [4] 0.1 | [5] -0.085 | [6] -0.118 | [7] 0.036 | [8] -0.012 | [9] 0.036 | [10] -0.178 | [11] 0.028 | [12] 0.098 | [13] -0.317 | [14] -0.101 | [15] -0.066 | [16] 0.022 | [17] -0.024 | [18] -0.035 | [19] -0.082 | [20] 0.219

SIRT2 (UniProt Q8IXJ6)
Sequence of UniProt Q8IXJ6 (Q8IXJ6 whole entry, looked up): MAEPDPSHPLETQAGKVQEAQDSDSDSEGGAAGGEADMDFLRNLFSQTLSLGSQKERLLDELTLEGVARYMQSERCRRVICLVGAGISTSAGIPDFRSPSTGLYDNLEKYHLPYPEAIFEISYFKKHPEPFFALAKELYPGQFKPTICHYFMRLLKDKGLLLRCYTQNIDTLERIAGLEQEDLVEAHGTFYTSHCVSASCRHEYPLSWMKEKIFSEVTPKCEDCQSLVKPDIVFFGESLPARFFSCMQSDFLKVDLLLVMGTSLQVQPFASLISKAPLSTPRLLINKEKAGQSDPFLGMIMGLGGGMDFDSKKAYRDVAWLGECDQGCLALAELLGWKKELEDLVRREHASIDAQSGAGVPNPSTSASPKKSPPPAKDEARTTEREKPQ
inactive: [1] 0.083 | [2] -0.02 | [3] -0.029 | [4] 0.016 | [5] 0.036 | [6] -0.012 | [7] 0.069 | [8] 0.017 | [9] 0.065 | [10] 0.168 | [11] 0.042 | [12] -0.015 | [13] -0.002 | [14] 0.072 | [15] -0.048 | [16] 0.002 | [17] -0.099 | [18] -0.032 | [19] -0.009 | [20] -0.001

SH3GLB2 (UniProt Q9NR46)
Sequence of UniProt Q9NR46 (Q9NR46 whole entry, looked up): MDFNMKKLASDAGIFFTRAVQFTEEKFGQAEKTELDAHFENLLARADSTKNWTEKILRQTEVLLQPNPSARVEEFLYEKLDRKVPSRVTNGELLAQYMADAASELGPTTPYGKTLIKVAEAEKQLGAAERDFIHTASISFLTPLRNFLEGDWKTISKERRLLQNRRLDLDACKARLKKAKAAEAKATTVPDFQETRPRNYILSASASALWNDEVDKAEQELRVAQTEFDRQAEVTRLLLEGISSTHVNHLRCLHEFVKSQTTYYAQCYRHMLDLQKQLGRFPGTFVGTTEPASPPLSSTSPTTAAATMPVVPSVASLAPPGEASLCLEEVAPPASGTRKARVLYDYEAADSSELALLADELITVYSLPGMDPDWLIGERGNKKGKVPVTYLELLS
inactive: [1] 0.016 | [2] 0.085 | [3] 0.052 | [4] 0.061 | [5] -0.011 | [6] -0.034 | [7] -0.004 | [8] -0.018 | [9] -0.04 | [10] 0.025 | [11] 0.031 | [12] -0.104 | [13] -0.101 | [14] 0.013 | [15] -0.022 | [16] -0.183 | [17] 0.014 | [18] 0.073 | [19] 0.013 | [20] -0.052

REL (UniProt Q04864)
Sequence of UniProt Q04864 (Q04864 whole entry, looked up): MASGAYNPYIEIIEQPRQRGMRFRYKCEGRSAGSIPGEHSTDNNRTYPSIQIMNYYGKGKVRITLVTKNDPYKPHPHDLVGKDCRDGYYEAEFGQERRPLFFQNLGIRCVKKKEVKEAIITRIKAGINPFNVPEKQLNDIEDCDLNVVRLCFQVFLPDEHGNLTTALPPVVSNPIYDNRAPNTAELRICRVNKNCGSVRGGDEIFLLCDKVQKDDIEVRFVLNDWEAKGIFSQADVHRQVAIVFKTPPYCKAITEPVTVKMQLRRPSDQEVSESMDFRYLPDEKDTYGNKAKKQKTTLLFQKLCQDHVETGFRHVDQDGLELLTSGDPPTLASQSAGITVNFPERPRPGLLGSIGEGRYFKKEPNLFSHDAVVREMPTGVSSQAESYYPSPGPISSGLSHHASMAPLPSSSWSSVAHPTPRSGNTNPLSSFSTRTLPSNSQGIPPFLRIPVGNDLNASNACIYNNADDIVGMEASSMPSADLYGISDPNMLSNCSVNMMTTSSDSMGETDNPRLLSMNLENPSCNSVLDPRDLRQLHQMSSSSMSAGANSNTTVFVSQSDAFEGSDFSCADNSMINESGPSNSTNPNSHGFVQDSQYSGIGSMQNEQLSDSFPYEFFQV
inactive: [1] -0.006 | [2] 0.051 | [3] 0.004 | [4] 0.033 | [5] 0.068 | [6] 0.062 | [7] 0.148 | [8] -0.086 | [9] -0.031 | [10] -0.243 | [11] 0.079 | [12] -0.04 | [13] 0.005 | [14] 0.02 | [15] -0.034 | [16] -0.321 | [17] 0.026 | [18] 0.028 | [19] -0.003 | [20] -0.088

RDH10 (UniProt Q8IZV5)
Sequence of UniProt Q8IZV5 (Q8IZV5 whole entry, looked up): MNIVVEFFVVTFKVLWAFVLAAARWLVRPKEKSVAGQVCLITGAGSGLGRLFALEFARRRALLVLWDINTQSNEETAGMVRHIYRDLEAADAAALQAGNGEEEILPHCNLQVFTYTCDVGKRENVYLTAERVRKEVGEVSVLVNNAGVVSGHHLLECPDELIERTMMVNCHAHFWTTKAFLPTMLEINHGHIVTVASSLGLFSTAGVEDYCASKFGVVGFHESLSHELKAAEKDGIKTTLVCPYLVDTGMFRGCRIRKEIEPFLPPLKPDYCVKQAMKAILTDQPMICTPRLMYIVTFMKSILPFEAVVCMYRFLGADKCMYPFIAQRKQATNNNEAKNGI
inactive: [1] -0.007 | [2] -0.023 | [3] -0.03 | [4] -0.14 | [5] 0.013 | [6] 0.031 | [7] 0.083 | [8] 0.036 | [9] 0.037 | [10] 0.009 | [11] -0.016 | [12] 0.087 | [13] 0.116 | [14] -0.011 | [15] 0.015 | [16] -0.111 | [17] -0.009 | [18] -0.003 | [19] -0.016 | [20] 0.036

REEP4 (UniProt Q9H6H4)
Sequence of UniProt Q9H6H4 (Q9H6H4 whole entry, looked up): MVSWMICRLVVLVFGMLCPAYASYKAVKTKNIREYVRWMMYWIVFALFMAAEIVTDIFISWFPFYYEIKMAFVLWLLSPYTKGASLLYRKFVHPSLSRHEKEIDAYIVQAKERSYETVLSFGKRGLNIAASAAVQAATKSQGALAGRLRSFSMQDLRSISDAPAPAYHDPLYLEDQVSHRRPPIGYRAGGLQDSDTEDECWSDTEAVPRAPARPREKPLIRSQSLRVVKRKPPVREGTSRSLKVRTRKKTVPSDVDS
active: [6] -0.32 | [20] -0.275
inactive: [1] -0.039 | [2] -0.072 | [3] -0.034 | [4] 0.033 | [5] -0.07 | [7] -0.032 | [8] -0.031 | [9] 0.121 | [10] -0.175 | [11] -0.015 | [12] -0.148 | [13] -0.027 | [14] 0.02 | [15] -0.013 | [16] 0.001 | [17] -0.111 | [18] 0.02 | [19] 0.06

RPS3 (UniProt P23396)
inactive: [1] -0.093 | [2] 0.102 | [3] -0.023 | [4] 0.055 | [5] -0.05 | [6] -0.027 | [7] -0.056 | [8] -0.149 | [9] 0.053 | [10] -0.059 | [11] -0.07 | [12] 0.025 | [13] -0.258 | [14] 0.203 | [15] -0.06 | [16] 0.134 | [17] 0.022 | [18] 0.045 | [19] 0.077 | [20] -0.127

RUFY1 (UniProt Q96T51)
Sequence of UniProt Q96T51 (Q96T51 whole entry, looked up): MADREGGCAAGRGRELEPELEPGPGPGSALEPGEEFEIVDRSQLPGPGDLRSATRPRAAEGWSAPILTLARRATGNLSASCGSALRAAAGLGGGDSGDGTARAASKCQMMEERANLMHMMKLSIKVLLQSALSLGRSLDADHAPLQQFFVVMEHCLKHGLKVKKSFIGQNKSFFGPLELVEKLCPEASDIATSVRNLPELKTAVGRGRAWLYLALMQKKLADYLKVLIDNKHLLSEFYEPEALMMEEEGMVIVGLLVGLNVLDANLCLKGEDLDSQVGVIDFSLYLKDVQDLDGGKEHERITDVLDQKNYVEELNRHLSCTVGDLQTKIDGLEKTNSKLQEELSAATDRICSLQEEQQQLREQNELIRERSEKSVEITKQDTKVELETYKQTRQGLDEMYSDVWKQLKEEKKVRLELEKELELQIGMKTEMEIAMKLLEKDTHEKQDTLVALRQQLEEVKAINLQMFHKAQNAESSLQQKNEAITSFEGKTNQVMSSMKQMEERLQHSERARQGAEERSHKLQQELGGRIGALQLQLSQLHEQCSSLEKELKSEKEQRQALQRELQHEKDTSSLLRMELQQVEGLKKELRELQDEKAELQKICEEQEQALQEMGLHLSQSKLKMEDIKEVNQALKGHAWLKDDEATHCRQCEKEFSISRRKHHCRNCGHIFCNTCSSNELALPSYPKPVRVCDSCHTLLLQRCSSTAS
inactive: [1] -0.015 | [2] 0.005 | [3] 0.056 | [4] -0.049 | [5] 0.047 | [6] 0.02 | [7] -0.004 | [8] -0.053 | [9] -0.035 | [10] -0.009 | [11] -0.04 | [12] -0.003 | [13] -0.034 | [14] 0.075 | [15] -0.005 | [16] -0.029 | [17] 0.166 | [18] 0.118 | [19] 0.032 | [20] -0.065

SDCBP (UniProt O00560)
Sequence of UniProt O00560 (O00560 whole entry, looked up): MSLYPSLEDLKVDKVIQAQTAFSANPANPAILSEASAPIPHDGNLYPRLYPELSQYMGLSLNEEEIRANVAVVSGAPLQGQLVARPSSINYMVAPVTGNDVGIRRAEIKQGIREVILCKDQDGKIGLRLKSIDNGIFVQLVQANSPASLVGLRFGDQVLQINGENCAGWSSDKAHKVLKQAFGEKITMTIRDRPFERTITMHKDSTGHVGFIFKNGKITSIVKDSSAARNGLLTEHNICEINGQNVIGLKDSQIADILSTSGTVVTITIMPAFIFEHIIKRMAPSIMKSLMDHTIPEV
inactive: [1] -0.022 | [2] -0.154 | [3] 0.1 | [4] 0.101 | [5] -0.04 | [6] -0.152 | [7] -0.043 | [8] -0.022 | [9] 0.005 | [10] -0.05 | [11] -0.003 | [12] -0.216 | [13] 0.101 | [14] -0.043 | [15] -0.008 | [16] 0.094 | [17] 0.048 | [18] 0.086 | [19] -0.006
active: [20] -0.361
